# From PubChem BioAssay
# Inconclusive results are not listed. Activity calls are given as the source filed them. Unless noted, no stated cut-off is given here; in the data, active means inhibition above about 80%; inactive means the rest.
# What was measured:
# [1] = SU-DIPG-XXV glioma cell viability, MIPE5.0 library, qHTS (AID 1347068; cut-off not given, nearly all actives have IC50 up to about 30 µM)
# [2] = LFS_MB_P medulloblastoma growth inhibition, cell-based, chromothripsis tumors, cisplatin or BGB combos (AID 1671449); details: LFS_MB_P medulloblastoma cells;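 further: cells exposed for 96 hours; 0% = vehicle DMSO and 100% = killing by high DMSO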
# [3] = HDN33 neuroblastoma growth inhibition, cell-based, chromothripsis tumors, cisplatin or BGB combos (AID 1671450); details: HDN33 neuroblastoma cells, stronger effect = higher value;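 further: cells exposed to compound for four days; 0% = vehicle DMSO and 100% = cell killing by high DMSO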
# [4] = ICB984 medulloblastoma cell growth inhibition, synergistic combos for chromothripsis tumors, cisplatin or BGB combos (AID 1671451; call rule not given here;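 further: cells exposed for 96 hours before readout; 0% = vehicle DMSO and 100% = killing by high DMSO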); details: ICB984 medulloblastoma cells, drug combinations, stronger effect = higher value
# [5] = LFS_MB_1R medulloblastoma cell growth inhibition, synergistic combos for chromothripsis tumors, cisplatin or BGB combos (AID 1671452); details: LFS_MB_1R medulloblastoma cells, stronger effect = higher value;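 further: cells exposed for 96 hours before readout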
# [6] = HTB85 osteosarcoma cell growth inhibition, synergistic combos for chromothripsis tumors, BGB or cisplatin IC20 combos (AID 1671453); details: HTB85 osteosarcoma cells, drug combinations, stronger effect = higher value;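 further: cells exposed for 96 hours before readout; 0% = vehicle DMSO and 100% = high DMSO killing control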
# [7] = CRL2098 osteosarcoma cell growth inhibition, synergistic combos for chromothripsis tumors, BGB or cisplatin IC20 combos (AID 1671454); details: CRL2098 osteosarcoma cells, drug combinations, stronger effect = higher value;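 further: cells exposed for 96 h before readout; 0% = vehicle DMSO and 100% = killing by high DMSO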
# [8] = HD-MB03 medulloblastoma cell growth inhibition, synergistic combos for chromothripsis tumors, BGB or cisplatin IC20 combos (AID 1671455; in the data active means inhibition above about 83%;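 further: 0% = vehicle DMSO and 100% = high DMSO as cytotoxic control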); details: HD-MB03 medulloblastoma cells, stronger effect = higher value
# [9] = UWB1.289 ovarian carcinoma cell growth inhibition, synergistic combos for chromothripsis tumors, BGB or cisplatin combos (AID 1671456); details: UWB1.289 ovarian carcinoma cells, stronger effect = higher value;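 further: cells exposed to compound for four days; 0% = vehicle DMSO and 100% = killing by high DMSO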
# [10] = LFS_MB_2R medulloblastoma cell growth inhibition, synergistic combos for chromothripsis tumors, cisplatin combos (AID 1671457); details: LFS_MB_2R medulloblastoma cells, stronger effect = higher value;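 further: cells exposed to compound for four days before readout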
# [11] = MDA-MB-436 breast carcinoma cell growth inhibition, synergistic combos for chromothripsis tumors, BGB or cisplatin combos (AID 1671458; call rule not given here;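 further: cells exposed for 96 hours; 0% = vehicle DMSO and 100% = killing by high DMSO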); details: MDA-MB-436 breast carcinoma growth inhibition, drug combinations, stronger effect = higher value
# [12] = UWB1.289_BRCA1 ovarian cancer growth, cell-based, BGB or cisplatin combinations (AID 1671459); details: UWB1.289 BRCA1 ovarian carcinoma, drug combinations, stronger effect = higher value
# [13] = human astrocyte viability loss, single and combined drugs, cytotoxicity control for chromothriptic childhood tumor combination screen, cell-based, BGB or cisplatin IC20 combos (AID 1671460); details: Human astrocytes, drug combinations, stronger effect = higher value;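 further: cells exposed to compounds for 96 hours before viability readout; 0% = vehicle and 100% = killing control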
# [14] = growth inhibition of BT084 medulloblastoma cells, cell-based, ICGC_MB145, cisplatin and BGB IC40 combos (AID 1671461); details: drug combinations, stronger effect = higher value;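 further: cells exposed to drugs for 96 hours; 0% = vehicle DMSO and 100% = high DMSO full killing control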
# [15] = growth inhibition of RCMB18 medulloblastoma cells, cell-based, cisplatin and BGB IC40 combos (AID 1671462); details: stronger effect = higher value;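 further: cells exposed to compound for four days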
# [16] = growth inhibition of CRL1545 osteosarcoma cells, cell-based, cisplatin and BGB IC20 combos (AID 1671464); details: stronger effect = higher value;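 further: cells exposed to compound for 96 hours before readout; 0% = vehicle DMSO and 100% = high DMSO killing control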
# [17] = measured here: combination with BGB IC40, at 0.05 µM
# [18] = measured here: with BGB IC20 combination, at 0.5 µM
# [19] = measured here: with cisplatin IC20 combination, at 0.5 µM
# [20] = measured here: combination with cisplatin, at 0.5 µM
# [21] = measured here: combination with cisplatin, at 5 µM
structure (smiles),measurement,setting,value
NCCOc1cc(C(=O)Nc2cc(OCCN)c3ccccc3n2)nc(C(=O)Nc2cc(OCCN)c3ccccc3n2)c1,outcome,[1],inactive
same,inhibition,"[2]; at 0.5 µM, stronger effect = higher value",2.22% (inactive)
same,inhibition,"[2]; measured here: combination with BGB IC20, at 0.005 µM",-38.8%
same,inhibition,"[2]; measured here: combination with BGB IC40, at 0.005 µM",62.7%
same,inhibition,[2]; [17],-24.9%
same,inhibition,"[2]; measured here: combination with cisplatin, at 0.5 µM, stronger effect = higher value",12.8%
same,inhibition,"[2]; measured here: combination with cisplatin, at 5 µM, stronger effect = higher value",-64.9%
same,inhibition,"[3]; BGB combo, at 5 µM",-54.1%
same,inhibition,[3]; at 0.5 µM,-9.7% (inactive)
same,inhibition,"[3]; cisplatin combo, at 5 µM",-17.5%
same,inhibition,[3]; [18],-37.5%
same,inhibition,[3]; [19],8.64%
same,inhibition,"[3]; single agent, at 5 µM",-33.3%
same,inhibition,"[4]; BGB IC20 combo, at 0.005 µM",-1.03%
same,inhibition,"[4]; BGB IC40 combo, at 0.005 µM",-1.14%
same,inhibition,"[4]; BGB IC40 combo, at 0.05 µM",41.5%
same,inhibition,[4]; at 0.5 µM,-7.14% (inactive)
same,inhibition,"[4]; cisplatin combo, at 0.05 µM",38.8%
same,inhibition,"[4]; cisplatin combo, at 0.5 µM",5%
same,inhibition,"[4]; cisplatin combo, at 5 µM",-7.59%
same,inhibition,"[4]; measured here: 5 uM single agent, at 5 µM",-6.04%
same,inhibition,[5]; at 0.5 µM,-45.4% (inactive)
same,inhibition,[5]; [17],-42.8%
same,inhibition,[5]; [20],-52.8%
same,inhibition,[5]; [21],-9.07%
same,inhibition,[6]; at 0.5 µM,-5.41% (inactive)
same,inhibition,"[6]; measured here: with BGB IC20, at 0.5 µM",16.9%
same,inhibition,"[6]; measured here: with BGB IC20, at 5 µM",14.7%
same,inhibition,"[6]; measured here: with cisplatin IC20, at 0.5 µM",-18.6%
same,inhibition,"[6]; measured here: with cisplatin IC20, at 5 µM",11.6%
same,inhibition,"[6]; single agent, at 5 µM",-2.66%
same,inhibition,[7]; at 0.5 µM,-35.9% (inactive)
same,inhibition,"[7]; measured here: combination with BGB at IC20, at 0.5 µM",-36.6%
same,inhibition,"[7]; measured here: combination with cisplatin at IC20, at 0.5 µM",-37.8%
same,inhibition,[8]; at 0.5 µM,-13.1% (inactive)
same,inhibition,"[8]; measured here: combo with BGB at IC20, at 0.5 µM",-12.1%
same,inhibition,"[8]; measured here: combo with cisplatin at IC20, at 0.5 µM",-20.4%
same,inhibition,[9]; at 0.5 µM,-1.71% (inactive)
same,inhibition,"[9]; measured here: inhibition with BGB combination, at 0.05 µM",-20.7%
same,inhibition,"[9]; measured here: inhibition with cisplatin combination, at 0.05 µM",-14.5%
same,inhibition,[10]; at 0.5 µM,-18.8% (inactive)
same,inhibition,[10]; [20],-2.5%
same,inhibition,[10]; [21],-13.9%
same,inhibition,[11]; at 0.5 µM,0.88% (inactive)
same,inhibition,"[11]; measured here: BGB combination, at 0.5 µM",5.33%
same,inhibition,"[11]; measured here: BGB combination, at 5 µM",54.3%
same,inhibition,"[11]; measured here: cisplatin combination, at 0.5 µM",-17.7%
same,inhibition,"[11]; measured here: cisplatin combination, at 5 µM",63.8%
same,inhibition,"[12]; BGB combination, concentration series, at 5 µM",15.3%
same,inhibition,[12]; at 0.5 µM,-6.49% (inactive)
same,inhibition,"[12]; cisplatin combination, concentration series, at 5 µM",19.1%
same,inhibition,[13]; at 0.5 µM,5.8% (inactive)
same,inhibition,"[13]; measured here: combo with BGB IC20, at 0.5 µM",5.26%
same,inhibition,"[13]; measured here: combo with cisplatin IC20, at 0.5 µM",9.36%
same,inhibition,[14]; at 0.5 µM,-11.2% (inactive)
same,inhibition,"[14]; cisplatin combination, at 0.5 µM",-3.81%
same,inhibition,"[14]; cisplatin combination, at 5 µM",-140%
same,inhibition,"[14]; measured here: BGB IC40 combination 0.05 uM, at 0.05 µM",-28.5%
same,inhibition,"[14]; single agent, at 5 µM",-22.2%
same,inhibition,[15]; at 0.5 µM,-16.6% (inactive)
same,inhibition,"[15]; cisplatin combo, at 5 µM",-19.4%
same,inhibition,"[15]; measured here: BGB IC40 combination, at 0.05 µM",-9.5%
same,inhibition,[15]; [20],-38.3%
same,inhibition,"[15]; single agent, at 5 µM",-10.4%
same,inhibition,[16]; at 0.5 µM,11.6% (inactive)
same,inhibition,[16]; [18],-1.76%
same,inhibition,[16]; [19],17%
same,inhibition,"[16]; single agent, at 0.05 µM",-15.4%
same,inhibition,"[16]; single agent, at 5 µM",55%
